Source: PubChem BioAssay (Johns Hopkins Ion Channel Center)
KCNQ2 inh = inhibitors of rat KCNQ2 potassium channel. O88943. 310,000 compounds, 1.1% hits. B-score at 10 µM. CHO-K1 KCNQ2, FluxOR thallium flux, 20 min; stronger effect = lower value;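 active = fluorescence ratio B-score at most minus 3 library SDs, with starting brightness B-score within 2 library SDs, cut at about -5.5 in these data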
Target sequence (O88943 whole entry, looked up): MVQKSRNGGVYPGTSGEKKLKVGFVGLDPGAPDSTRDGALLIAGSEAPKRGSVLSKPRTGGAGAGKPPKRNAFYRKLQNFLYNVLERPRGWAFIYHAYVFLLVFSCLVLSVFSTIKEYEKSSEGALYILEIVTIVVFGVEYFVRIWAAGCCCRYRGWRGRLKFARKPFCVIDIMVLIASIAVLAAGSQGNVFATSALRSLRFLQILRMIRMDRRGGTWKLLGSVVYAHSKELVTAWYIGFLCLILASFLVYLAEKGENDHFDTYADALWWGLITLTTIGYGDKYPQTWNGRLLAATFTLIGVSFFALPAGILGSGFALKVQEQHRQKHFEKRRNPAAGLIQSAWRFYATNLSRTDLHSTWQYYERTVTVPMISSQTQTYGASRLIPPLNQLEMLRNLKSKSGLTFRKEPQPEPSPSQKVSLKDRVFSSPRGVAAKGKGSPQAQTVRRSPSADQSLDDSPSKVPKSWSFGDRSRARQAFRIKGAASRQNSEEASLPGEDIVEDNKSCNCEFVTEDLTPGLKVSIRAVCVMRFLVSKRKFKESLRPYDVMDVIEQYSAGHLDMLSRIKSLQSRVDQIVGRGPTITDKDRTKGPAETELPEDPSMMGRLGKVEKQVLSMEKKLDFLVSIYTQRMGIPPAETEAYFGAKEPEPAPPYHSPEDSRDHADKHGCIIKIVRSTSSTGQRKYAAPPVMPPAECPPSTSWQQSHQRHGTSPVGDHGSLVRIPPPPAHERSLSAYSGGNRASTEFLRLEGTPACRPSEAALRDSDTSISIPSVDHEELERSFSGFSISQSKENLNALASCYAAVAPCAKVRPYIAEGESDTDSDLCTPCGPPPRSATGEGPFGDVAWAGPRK
KCNQ2 enhance = KCNQ2 (rat) channel potentiation; CHO-K1 KCNQ2, FluxOR thallium flux fluorescence; stronger effect = higher value; B-score at 10 µM; 310,000 compounds, 0.54% hits;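 active = fluorescence ratio B-score at least 3 SD of library B-scores, with initial fluorescence B-score within 3 of them, cut at about 5.3 in these data; same plate scores as AID 2156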;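 note: B-score of peak minus minimum over baseline fluorescence ratio after K+ and Tl+ stimulus; positive B-score means potentiation of KCNQ2 with more thallium influx and brighter signal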
* marks the source's active call; other numbers are inactive results; i = inactive; . = no result shown. Compounds with a hit are over-represented: about 1.6% of the library has one in this group of screens.

SMILES | KCNQ2 inh | KCNQ2 enhance
c1ccc(Oc2cccc(OCCCCSc3ncccn3)c2)cc1 | -6.2* | -6.2
CCOC(=O)C1(CCOc2ccccc2)CCN(Cc2cccc3nonc23)CC1 | -6.2* | -6.2
CCc1ccc2c(CN3CCc4ccccc43)cc(=O)oc2c1 | -5.6* | -5.6
COc1ccccc1CNC(=O)c1cn(C)c2ccc(S(=O)(=O)N3CCCC3)cc2c1=O | i | .
O=C(COc1ccccc1Cl)NCC(c1cccs1)N1CCOCC1 (stereo not given) | i | .
CCOc1ccc(-n2cc(-c3ccccc3)c3c(=O)[nH]cnc32)cc1 | i | 0.58
Cc1ccccc1NC(=O)/C=C/c1ccc([N+](=O)[O-])s1 | -5.7* | -5.7
CC(=N\NC(=O)c1ccc([N+](=O)[O-])cc1)/C(=N/O)C(=O)Nc1ccccc1 | -5.8* | -5.8
Oc1ccc(NCc2cccc(OCc3ccc(F)cc3)c2)cc1 | -5.8* | -5.8
Cn1c(NCc2c[nH]c3ccccc23)nc2ccccc21 | i | .
Cc1c(N2C(=O)/C(=C/c3ccccc3)SC2=S)c(=O)n(-c2ccccc2)n1C | i | 1.4
Cc1ccc(F)cc1NCC(=O)Nc1ccc(Cl)cc1F | i | .
CC1CCc2c(sc3ncnc(SCC(=O)Nc4ccc(C(=O)O)cc4)c23)C1 (stereo not given) | i | 0.97
CCCc1ccc(OCc2ccc(C(=O)N3CCSCC3)o2)cc1 | i | 0.38
Cc1cc(C)c(C#N)c(OCC(=O)c2ccccc2)n1 | i | 0.86
O=C(c1oc2ccccc2c1CSCc1ccccc1)N1CCN(c2ncccn2)CC1 | -6.2* | -6.2
COc1ccc(/C=C2/SC(=O)N(CCC(=O)Nc3ccc(C)cc3)C2=O)cc1OC | i | 0.85
CCCCn1c(SCC(=O)NC2CC2)nc2ccccc2c1=O | i | 0.55
N#Cc1c(-c2ccc(C(F)(F)F)cc2)cc(-c2ccccc2)[nH]c1=S | i | 5.4*
COc1cccc(CNC(=O)C2CCN(S(=O)(=O)c3ccc(-n4cnnn4)cc3)CC2)c1 | i | 2.3
Fc1cccc(-c2cc3nc(-c4ccccc4)cc(N4CCC5(CC4)OCCO5)n3n2)c1 | i | .
O=C(Nc1nnc(C2CC2)s1)c1cc([N+](=O)[O-])ccc1N1CCCCC1 | i | .
COc1cc(C=O)ccc1OCC(=O)Nc1cccc(S(=O)(=O)N(C)c2ccccc2)c1 | -8.3* | -8.3
O=C(c1ccc2ccccc2c1)N1CCN(c2ccc([N+](=O)[O-])c(N3CCOCC3)c2)CC1 | i | .
Cc1cc(-c2ccccc2)nc(SCC(=O)N2CCCC2)n1 | i | 0.72
SMILES | KCNQ2 inh | KCNQ2 enhance
Cc1nn(CC(=O)NCc2cccs2)c(=O)c2nn(-c3ccccc3)c(C)c12 | i | 0.26
COc1ccc(NC(=O)C2CCN(S(=O)(=O)c3cn(C)nc3C)CC2)cc1 | i | .
COc1ccc(N2CCOCC2)c(NC(=O)COc2cccc(C)c2C)c1 | i | .
c1ccc(CC2CCN(C(c3cccs3)c3nnnn3C3CCCC3)CC2)cc1 (stereo not given) | i | .
Cc1cc(C)n(-c2nc3ccccc3nc2N2CCCC2)n1 | i | .
Cc1c(Cl)cccc1-n1c(SCC(=O)NCc2cccs2)nnc1-c1ccncc1 | i | 0.01
CC12CCC(=O)N1C(C(=O)Nc1nc3ccc(Cl)cc3s1)CS2 (stereo not given) | -6* | -6
COc1ccccc1NC(=O)CNC(c1ccccc1)c1ccccc1 | -6.1* | -6.1
CCCCCCC1(C)NC(=S)N(c2ccccc2)N1 (stereo not given) | i | .
O=C(c1cccc([N+](=O)[O-])c1)N1CCN(c2n[nH]c(=O)[nH]c2=O)CC1 | i | 0.6
CCN(CC(=O)Nc1ccc(OC)c(Cl)c1)CC(=O)NC(C)C | i | .
Cc1cccc(NC(=O)CSc2ncnc3sc(C)c(C)c23)n1 | i | 0.74
COc1cc(OC)cc(C(=O)Nc2nc(CC(=O)NC(C)c3ccccc3)cs2)c1 (stereo not given) | -6.3* | -6.3
O=C(Oc1cccnc1)c1ccco1 | i | .
CC(C)(C)N1C(=O)[C@H]2[C@@H](c3ccc(Br)cc3)N3C(=O)N(c4ccccc4)C(=O)[C@@]3(C)[C@H]2C1=O | i | .
CCN(C(=O)Cn1nnc(-c2ccccc2)n1)C1CCS(=O)(=O)C1 (stereo not given) | i | 0.81
Cc1ccccc1CSCC(=O)NCc1ccco1 | i | .
COc1ccc(CN(Cc2ccccn2)C(=O)CN2C(=O)COc3ccccc32)cc1 | i | 0.38
Cc1csc(SCC(=O)Nc2ccc(Cl)cn2)n1 | i | 0.39
O=C(Nc1cccnc1)C1CC(=O)N(c2ccc(F)cc2)C1 (stereo not given) | i | .
CCN1C(=O)[C@H]2[C@@H](c3ccc(C)cc3)N3C(=O)N(c4ccc(OC)cc4)C(=O)[C@@]3(C)[C@H]2C1=O | i | 0.03
CCCCNc1c(-c2ccc(SC3CCCCC3)cc2)nc2ccccn12 | i | .
COc1ccccc1-c1cc(C(=O)NC2CCN(C)CC2)c2ccc(Cl)c(C)c2n1 | -5.8* | -5.8
CCn1ncc([N+](=O)[O-])c1C(=O)Nc1nc2cccc(C)c2s1 | i | 0.05
NS(=O)(=O)c1cccc(NC(=O)Cn2nc(C(=O)O)c3ccccc3c2=O)c1 | i | 1.3
SMILES | KCNQ2 inh | KCNQ2 enhance
Cc1ccccc1C(=O)NNC(=S)NC(=O)c1ccccc1 | i | 5.3*
CN(CC(=O)Nc1ccccc1Cl)C(=O)COC(=O)c1cnccn1 | i | .
Cc1ccccc1C(=O)O/N=C(\N)c1ccccc1 | i | .
CCc1nc(N2CCCCC2)c2oc3ccccc3c2n1 | i | .
Cc1ccc(O)c(O)c1 | i | .
CC(C)(C)C(=O)Cn1c(=N)n(Cc2ccccc2)c2ccccc21 | -6.2* | -6.2
CCCC/C=C/[C@H](c1ccccc1)[C@H](CO)Cc1cccnc1 | -5.7* | -5.7
C=CCN(CC=C)C(=S)NC(=O)c1ccc([N+](=O)[O-])cc1 | i | 7.2*
CCN(CC)C(=O)c1cc2c(=O)n3ccccc3nc2s1 | i | 0.76
COc1ccc(-c2csc3ncnc(N4CCN(S(=O)(=O)c5ccc(Cl)s5)CC4)c23)cc1 | -7.5* | -7.5
COc1ccc(OC)c(C(c2nnnn2Cc2ccco2)N2CCN(C)CC2)c1 (stereo not given) | i | .
CN(CC(=O)Nc1ccc(F)cc1)C(=O)COC(=O)c1ccc(-c2ccccc2)cc1 | i | 1
CCOc1ccc(OCCCC(=O)NCCc2ccc(OC)cc2)cc1 | i | .
COc1ccc(C(C)NC(=O)Nc2ccc(C(C)=O)cc2)cc1OC (stereo not given) | i | 1.3
O=C(COc1ccc([N+](=O)[O-])cc1)N(Cc1ccccc1)Cc1ccccc1 | -5.8* | -5.8
C=CCS/C(N)=N\N=C\c1cc(Br)cc([N+](=O)[O-])c1O | i | 2.9
CC(=O)c1ccc(S(=O)(=O)NCCC(=O)OCC(=O)N2CCCC2=O)cc1 | i | .
